The text below walks through data of PubChem BioAssay (NCI).

Among the test systems are SR leukemia; RPMI-8226 leukemia; OVCAR-8 ovarian; OVCAR-4 ovarian; SK-OV-3 ovarian; OVCAR-3 ovarian; HS 578T breast; NCI/ADR-RES ovarian; T-47D breast; BT-549 breast; MDA-MB-435 melanoma; SW-620 colon; MCF7 breast; HCT-116 colon; HCC-2998 colon; KM12 colon; OVCAR-5 ovarian; IGROV1 ovarian.
What all share (assay): NCI-60 one-dose screen, 48 h (100 = growth as untreated, 0 = no growth, -100 = all killed)
Conditions in all cases: 10 µM unless noted

“And” between values parts separate entries of the source, which are not always exact repeats. Equal entries are not always repeated. Compounds without any hit were thinned out: in the full panel of roughly 83,000, 20% have a hit.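 Step 1: grow cells in 96-well plates. Step 2: add test compound at a single concentration. Step 3: incubate 48 h. Step 4: record percent growth.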 The source made the active and inactive calls. Rule for the calls: active = growth percent below 10; inactive = the rest.

Consider `COc1cc2c(Nc3ccc(Cl)c(Cl)c3F)ncnc2cc1OCC1C[C@@H]2CN(C)C[C@@H]2C1` (some centres not stated), for which the growth in the experiment with SR leukemia is -23.1% (active) and -45.4% (active); with RPMI-8226 leukemia, -48.5% (active) and 6.02% (active); in the experiment on OVCAR-8 ovarian, -88.4% (active) and 27.4% (inactive); in the experiment with OVCAR-4 ovarian, -42.7% (active) and 29.5% (inactive); in the experiment with SK-OV-3 ovarian, -87.7% (active) and -13.8% (active); in the experiment with OVCAR-3 ovarian, -53.9% (active) and 25.6% (inactive). The growth was -16.9% (active) in the experiment on HS 578T breast; -56.5% (active) and 29.6% (inactive) in the experiment on NCI/ADR-RES ovarian; -74.6% (active) and -6.7% (active) in the experiment on T-47D breast; -87.2% (active) and 36.9% (inactive) in the experiment with BT-549 breast; -95.8% (active) and -38% (active) in the experiment with MDA-MB-435 melanoma; -76.6% (active) and 6.96% (active) with SW-620 colon. Further, the growth with MCF7 breast was -71.9% (active) and 13.4% (inactive); in the experiment with HCT-116 colon, -85.4% (active) and 7.79% (active); in the experiment on HCC-2998 colon, -87.7% (active) and 22.2% (inactive); in the experiment on KM12 colon it was -88.5% (active) and 39.9% (inactive).
For the compound `CN(Cc1ccccc1)Cc1ccccc1`, the growth in the experiment on SR leukemia is 105% (inactive); with OVCAR-8 ovarian it was 117% (inactive); in the experiment on OVCAR-5 ovarian, 103% (inactive); in the experiment with OVCAR-4 ovarian, 113% (inactive); with SK-OV-3 ovarian, 113% (inactive); in the experiment on IGROV1 ovarian, 99.4% (inactive). The growth in the experiment on OVCAR-3 ovarian is 106% (inactive); in the experiment on HS 578T breast it was 108% (inactive); with NCI/ADR-RES ovarian, 102% (inactive); with T-47D breast, 92.8% (inactive); in the experiment on BT-549 breast it was 106% (inactive); in the experiment with MDA-MB-435 melanoma it was 105% (inactive). The growth with SW-620 colon is 112% (inactive); with MCF7 breast, 97.9% (inactive); in the experiment on HCT-116 colon, 103% (inactive); in the experiment on HCC-2998 colon, 99.4% (inactive); in the experiment with KM12 colon, 98.5% (inactive).
Turning to `CCN(CC)C(=S)SSC(=S)N(CC)CC`, the growth was 3.32% (active) and 89% (inactive) in the experiment on SR leukemia; 65.8% (inactive) and 89.4% (inactive) in the experiment on OVCAR-8 ovarian; 86% (inactive) and 100% (inactive) with OVCAR-5 ovarian; 76.6% (inactive) and 94.6% (inactive) in the experiment with OVCAR-4 ovarian; 98.7% (inactive) and 102% (inactive) in the experiment with SK-OV-3 ovarian; 77.5% (inactive) and 113% (inactive) in the experiment on IGROV1 ovarian. In addition, the growth with OVCAR-3 ovarian was 68.3% (inactive) and 108% (inactive); in the experiment on HS 578T breast, 111% (inactive); with NCI/ADR-RES ovarian it was 84.1% (inactive) and 106% (inactive); in the experiment with T-47D breast, 79.4% (inactive) and 87.3% (inactive); with BT-549 breast it was 90.6% (inactive) and 90.3% (inactive); in the experiment on MDA-MB-435 melanoma, 83.3% (inactive) and 106% (inactive). Moreover, the growth in the experiment with SW-620 colon was 77.2% (inactive) and 109% (inactive); in the experiment on MCF7 breast, 71.4% (inactive) and 95.9% (inactive); with HCT-116 colon it was 58.6% (inactive) and 93.8% (inactive); in the experiment with HCC-2998 colon, 91.9% (inactive) and 102% (inactive); with KM12 colon, 88.8% (inactive) and 97.5% (inactive).
Regarding `CCCCOc1cc(C(=O)NCCN(CC)CC)c2ccccc2n1`, the growth in the experiment with SR leukemia was 101% (inactive) and 93% (inactive); in the experiment with OVCAR-8 ovarian, 92.9% (inactive) and 81.8% (inactive); in the experiment with OVCAR-5 ovarian, 91.4% (inactive) and 97.6% (inactive); in the experiment with OVCAR-4 ovarian it was 94.2% (inactive) and 101% (inactive); with SK-OV-3 ovarian, 112% (inactive) and 92.8% (inactive); in the experiment with IGROV1 ovarian it was 102% (inactive) and 111% (inactive). For the same compound, the growth with OVCAR-3 ovarian is 114% (inactive) and 101% (inactive); with NCI/ADR-RES ovarian, 92.2% (inactive) and 99.3% (inactive); in the experiment with T-47D breast, 82.9% (inactive) and 92.4% (inactive); with BT-549 breast, 93.4% (inactive) and 98.5% (inactive); in the experiment with SW-620 colon it was 105% (inactive) and 97.7% (inactive); in the experiment on MCF7 breast it was 93.3% (inactive) and 95% (inactive). The growth in the experiment on HCT-116 colon was 91% (inactive) and 105% (inactive); in the experiment on HCC-2998 colon, 96% (inactive) and 92.2% (inactive); in the experiment on KM12 colon, 101% (inactive) and 110% (inactive).
`Nc1ccc2[nH]c(-c3ccccc3)cc(=O)c2c1`: the growth was 4.32% (active) in the experiment on SR leukemia; 97.4% (inactive) in the experiment with OVCAR-8 ovarian; 94.8% (inactive) in the experiment on OVCAR-5 ovarian; 111% (inactive) in the experiment with OVCAR-4 ovarian; 98.1% (inactive) with SK-OV-3 ovarian; 95.5% (inactive) with IGROV1 ovarian. Further, the growth is 64.3% (inactive) in the experiment with OVCAR-3 ovarian; 107% (inactive) in the experiment with HS 578T breast; 70.5% (inactive) in the experiment with NCI/ADR-RES ovarian; 78% (inactive) in the experiment on T-47D breast; 81.2% (inactive) with BT-549 breast; -21.2% (active) with MDA-MB-435 melanoma. The growth was 57.6% (inactive) in the experiment with SW-620 colon; 51.7% (inactive) in the experiment on MCF7 breast; 81% (inactive) with HCT-116 colon; 78.3% (inactive) in the experiment with HCC-2998 colon; 45.2% (inactive) in the experiment on KM12 colon.
